Laboratory results: PubChem BioAssay
Unmarked numbers belong to inactive results. How the calls were made is not given here.

Target: Pantothenate synthetase (Mycobacterium tuberculosis (strain ATCC 25618 / H37Rv)) (UniProt P9WIL5)
Assay: Recombinant Mtb pantothenate synthetase (PanC) inhibitors, coupled enzyme, confirmatory (AID 375);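 further: 0% = full reaction with vehicle and 100% = no enzyme background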
Conditions: coupled enzyme assay; at 10 µM, hits give high values

Chain of Pantothenate synthetase (Mycobacterium tuberculosis (strain ATCC 25618 / H37Rv)) (P9WIL5 whole entry, looked up): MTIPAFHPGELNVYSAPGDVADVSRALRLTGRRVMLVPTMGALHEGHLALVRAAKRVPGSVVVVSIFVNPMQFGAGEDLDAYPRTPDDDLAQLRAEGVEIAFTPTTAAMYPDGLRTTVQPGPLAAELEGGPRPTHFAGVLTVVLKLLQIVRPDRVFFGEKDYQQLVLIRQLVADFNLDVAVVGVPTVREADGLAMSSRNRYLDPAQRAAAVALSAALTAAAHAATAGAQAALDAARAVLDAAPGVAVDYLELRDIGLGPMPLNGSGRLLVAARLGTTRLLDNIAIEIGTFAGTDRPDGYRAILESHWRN

Row | Compound | inhibition [%]
1 | O=C(c1ccccc1)c1coc2ccc(O)c(CN3CCOCC3)c12 | 4
2 | CN(C)c1cccc2c(S(=O)(=O)Nc3ccccn3)cccc12 | 1
3 | O=P1(O)C=C(c2ccccc2)NC(c2ccccc2)=C1 | 0
4 | COc1ccc(OC)c(C2C(C(=O)Nc3cccnc3)=C(C)NC3=C2C(=O)CCC3)c1 (stereo not given) | 0
5 | COc1ccc(C)cc1S(=O)(=O)N1CCN(S(=O)(=O)c2cc(C)ccc2OC)CC1 | 5
6 | COCCn1c(SCC(=O)N(C(C)C)C(C)C)nnc1-c1cc2ccccc2cc1O | 0
7 | Cc1ccc(Cc2c(C)nc3c(C(=O)O)cnn3c2C)cc1 | 4
8 | CN1CCN(S(=O)(=O)c2ccc(Sc3nnc(-c4cccs4)n3-c3ccccc3)nc2)CC1 | 3
9 | COc1ccc(C(=O)N2CCN(C3CCCCC3)CC2)c(OC)c1 | 0
10 | O=C(CSc1ncnc2c1cnn2-c1ccccc1)Nc1ccccc1 | 5
11 | COc1ccc2c(c1)C(=NO)c1cc(OC)ccc1-2 | 0
12 | CC1(C)OC(=O)C(=CNC(CCC(N)=O)C(=O)O)C(=O)O1 (stereo not given) | 3
13 | Cc1cc(C(=O)Cn2cncn2)c(C)n1CCc1ccc(F)cc1 | 1
14 | CCn1cc(C(=O)Nc2cc3c(cc2NC(C)=O)OCCO3)c(=O)c2ccc(C)nc21 | 1
15 | Cc1cc(C)c2c(n1)nn1c(N3CCN(c4cccc(Cl)c4)CC3)cc(C)nc21 | 5
16 | Cc1cccc(N(CC(=O)N2CCCC2)S(=O)(=O)c2ccccc2)c1C | 0
17 | CCCCSc1nnc([C@H](C)NC(=O)OC(C)(C)C)o1 | 2
18 | CCCCN(C)Cc1c(C)[nH]c2c(Cl)cccc2c1=O | 5
19 | CC1CN(CC(O)COc2ccccc2C(C)(C)C)CC(C)O1 (stereo not given) | 0
20 | CCCc1cc(C(=O)Nc2sc3c(c2C#N)CCC3)no1 | 7

Row | Compound | inhibition [%]
21 | COc1ccc(-n2nnc3c(=O)n(C/C=C/c4ccccc4)cnc32)cc1 | 2
22 | Cc1cc(NC(=O)CSc2nc(C3CCCCC3)nc3ccccc23)no1 | 0
23 | Cc1sc2ncnc(SCC(=O)N3CCCC3)c2c1C | 0
24 | CC(C)(C)NC(=O)C(c1ccco1)N(C(=O)Cn1nnc(-c2ccc(F)cc2)n1)c1ccccc1 (stereo not given) | 0
25 | CCn1c(-c2cc(Br)ccc2O)n[nH]c1=S | 0
26 | CC1Cc2nc(SCC(=O)Nc3ccc(F)cc3F)n(C)c(=O)c2S1 (stereo not given) | 0
27 | Cc1ccc(S(=O)(=O)N2CCOCC2)cc1C(=O)Nc1nc(-c2cccnc2)cs1 | 0
28 | Cc1cccn2cc(-c3ccccc3)nc12 | 0
29 | CCN(CC)CCCN1C(=O)C(=O)/C(=C(/O)c2ccc3c(c2)OCO3)C1c1ccccn1 (stereo not given) | 1
30 | CSc1ccccc1NC(=O)CN(c1ccccc1)S(=O)(=O)N(C)C | 3
31 | CCOC(=O)/C=C1\SCC(=O)N1Cc1nnc(-c2ccccc2Br)o1 | 0
32 | CC(=O)c1cc(-c2ccc(F)cc2)n(CCC(=O)Nc2cc(C)[nH]n2)c1C | 4
33 | CCN(CC)S(=O)(=O)c1ccc2c(c1)nc(SCC(=O)NC1CC1)n2-c1ccccc1OC | 0
34 | c1ccc(SCc2nc3ccccc3[nH]2)nc1 | 4
35 | COCCn1cc(C(=O)c2ccccc2OCC(=O)Nc2cc(C)on2)cc(C#N)c1=O | 0
36 | CCOc1ccc(NC(=O)CN2CCN(CC(=O)Nc3ccc(F)c(F)c3)CC2)cc1 | 0
37 | O=C(COc1cccc(Oc2ccccc2)c1)Nc1ncccn1 | 2
38 | CSC1=C(C#N)C(c2ccc(Cl)cc2)C2=C(CC(C)(C)CC2=O)N1 (stereo not given) | 2
39 | CNC(=O)c1ccsc1NC(=O)CN1C(=O)CCC1=O | 0
40 | NCCCCCc1nnc(SC/C=C/c2ccccc2)o1 | 0
